From article PMC4336329 (PLoS ONE, 2015)
The whole screen tested about 310,000 compounds, of which about 14,000 (4.5%) showed an effect of 50% or more. Effects have a minus sign here. The entries come from a sample that favours strong results as a whole.

The compounds below were run against human ether-à-go-go-related gene (hERG) potassium channel (human, UniProt Q12809) (assay: primary screen, population patch clamp on CHO cells stably expressing hERG; higher = less effect of the substance).
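Note: peak tail current of the secondary pulse compared with the same well before compound.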

Chain of human ether-à-go-go-related gene (hERG) potassium channel (Q12809 whole entry, looked up): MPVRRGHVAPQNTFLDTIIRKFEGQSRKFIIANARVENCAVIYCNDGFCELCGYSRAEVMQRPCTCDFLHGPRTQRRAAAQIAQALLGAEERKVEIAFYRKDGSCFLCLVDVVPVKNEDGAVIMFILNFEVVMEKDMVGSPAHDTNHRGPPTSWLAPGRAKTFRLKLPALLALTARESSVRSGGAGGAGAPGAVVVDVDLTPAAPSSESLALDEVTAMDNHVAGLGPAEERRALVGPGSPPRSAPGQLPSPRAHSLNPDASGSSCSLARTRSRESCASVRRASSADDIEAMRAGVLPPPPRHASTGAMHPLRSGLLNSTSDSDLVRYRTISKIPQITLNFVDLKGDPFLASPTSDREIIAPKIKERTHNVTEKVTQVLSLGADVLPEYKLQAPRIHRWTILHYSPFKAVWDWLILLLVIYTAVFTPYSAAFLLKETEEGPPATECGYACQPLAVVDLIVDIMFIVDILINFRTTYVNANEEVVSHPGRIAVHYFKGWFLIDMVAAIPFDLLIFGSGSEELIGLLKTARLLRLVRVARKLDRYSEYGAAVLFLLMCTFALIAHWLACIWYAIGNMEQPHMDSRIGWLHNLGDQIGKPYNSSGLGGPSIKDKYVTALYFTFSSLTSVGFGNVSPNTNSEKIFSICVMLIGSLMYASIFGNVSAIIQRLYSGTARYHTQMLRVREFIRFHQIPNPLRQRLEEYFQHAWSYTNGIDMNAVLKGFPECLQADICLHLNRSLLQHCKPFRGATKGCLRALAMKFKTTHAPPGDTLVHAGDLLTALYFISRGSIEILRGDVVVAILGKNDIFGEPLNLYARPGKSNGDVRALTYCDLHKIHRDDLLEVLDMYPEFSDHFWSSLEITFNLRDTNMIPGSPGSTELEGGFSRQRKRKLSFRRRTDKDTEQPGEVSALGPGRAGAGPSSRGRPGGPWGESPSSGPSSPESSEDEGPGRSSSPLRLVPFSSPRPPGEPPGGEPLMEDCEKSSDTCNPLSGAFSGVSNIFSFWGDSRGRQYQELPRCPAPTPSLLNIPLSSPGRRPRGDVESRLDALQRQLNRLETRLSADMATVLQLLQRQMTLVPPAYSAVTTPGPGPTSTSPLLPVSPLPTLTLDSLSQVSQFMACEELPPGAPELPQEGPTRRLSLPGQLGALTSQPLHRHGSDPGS

| Structure (SMILES) | hERG current change (%, negative = inhibition) at 10uM [%] |
| --- | --- |
| N#Cc1cc(F)c(N2CCNCC2)cc1Cl | 3.42 |
| O=C(NC(CC(=O)N1CCCC(C(F)(F)F)C1)c1ccccc1)c1ccccc1Cl (centres unmarked) | -8.81 |
| Cn1cnc2c(oc3ccccc32)c1=O | 9.26 |
| O=C(NC1CCN(S(=O)(=O)c2ccc(Cl)cc2)CC1)c1cccnc1 | 0.584 |
| Cn1c(SC/C=C/c2ccccc2)nnc1-c1ccco1 | -27.1 |
| O=C(NCc1cccnc1)c1cc(-c2ccco2)on1 | 8.02 |
| CCOC(=O)C1CCCN(C(=O)c2cc(-c3ccccc3)nc3ccccc23)C1 (centres unmarked) | -9.9 |
| Cc1nc2scc(-c3ccccc3)c2c(=O)n1N | -1.43 |
| COc1ccc(C(CCNC(C)c2ccccc2)C(C)C)cc1 (centres unmarked) | -4.48 |
| CCC(=O)N/N=c1/sc2ccccc2n1C | 13.9 |
| COc1ccnc(Oc2ccccc2)c1C(N)=O | 20.2 |
| COc1ccc(/C=N/NC(=O)c2ccncc2)cc1CN1CCN(c2ccc(F)cc2)CC1 | -77 |
| O=S(=O)(N/N=C/c1ccc(F)cc1)c1ccccc1 | 6.88 |
| CN1CCN(c2nc(-c3cccnc3)nc3ccccc23)CC1 | -48.5 |
| CC1=C/C(=N\NC(=S)NCCc2ccccc2)CC(C)(C)C1 | -4.83 |
| CCCCN1CCC(COC(=O)c2cc(Cl)c(N)c3c2OCCO3)CC1.Cl | -59.4 |
| COc1ccc(-n2c(N)c(C(=O)NCc3ccco3)c3nc4ccccc4nc32)cc1OC | 16.7 |
| Cn1c(COc2ccccc2O)[n+](C)c2ccccc21.[Br-] | 15.8 |
| COCC(C)NS(=O)(=O)c1ccccc1 (centres unmarked) | 12.7 |
| O=C(CSc1ncccn1)NCc1ccccc1Cl | -2.63 |
| CC1C(=O)CC(c2ccccc2)NC1c1ccccc1 (centres unmarked) | -7.08 |
| COc1ccccc1NC(=S)N1C2CCC1CC(NC(=O)NC13CC4CC(CC(C4)C1)C3)C2 (centres unmarked) | -2.49 |
| C=CCNC(=O)CCCc1ccccc1 | 7.65 |

| Structure (SMILES) | hERG current change (%, negative = inhibition) at 10uM [%] |
| --- | --- |
| CC(C)CCOc1ccc(NC(=O)C2OC3OC(C)(C)OC3C3OC(C)(C)OC23)cc1 (centres unmarked) | 20.5 |
| CNc1nc(-c2c(C)n(C)c3ccc(OC)cc23)cs1 | 19.2 |
| COc1cc(C2N(c3ccccc3)CCN2c2ccccc2)ccc1OC(C)=O | -1.36 |
| OCC1(Cc2ccccc2)CCCN(Cc2ccc3c(c2)OCCO3)C1 (centres unmarked) | -24.6 |
| CC(C)C[C@@H](CO)N1CCN(Cc2ccc(Br)cc2)CCC1=O | -13.5 |
| Cc1cc(C)c(C(=O)OCC(=O)NC(=O)c2ccccc2)c(C)c1 | 11.9 |
| O=C(C1CCCN(S(=O)(=O)c2ccc(Br)cc2)C1)N1CCN(Cc2ccccc2)CC1 (centres unmarked) | -55.1 |
| CCOc1ccccc1NC(=O)C1C2CCC3C(CCC21)C3(Cl)Cl (centres unmarked) | -13.4 |
| CCOCCCn1c(=NC(C)=O)c(C#N)cc2c(=O)n3ccccc3nc21 | -15.4 |
| CO/N=C/c1ccc(N2CCN(C(=O)c3ccc(C)cc3)CC2)c([N+](=O)[O-])c1 | -74.9 |
| O=C(CCN1CCN(c2ccccc2)CC1)Nc1cccc(Br)c1 | -61.4 |
| O=C(CCn1nc(-c2ccc(Cl)cc2)ccc1=O)N1CCOCC1 | -36.9 |
| CC1(C(=O)NCCCN2CCOCC2)Oc2cccnc2NC1=O (centres unmarked) | 13.2 |
| O=C(Nc1ccccc1OC(F)F)C1CCCN1C(=O)c1cccs1 (centres unmarked) | 1.98 |
| CC(C)n1cc([C@@H]2C[C@H]3CN(Cc4cccc(Cl)c4)C(=O)[C@]34CCCN24)cn1 | -33.7 |
| COc1ccc(-c2cc(-c3ccc(OC)cc3)c(C#N)c(SC)n2)cc1 | 5.38 |
| NC(=O)NCCN1CCN(c2ncc(C(F)(F)F)cc2Cl)CC1 | -33.7 |
| O=C(Nc1ccnn1C1CCN(Cc2cc3ccccc3[nH]2)CC1)C1CCOC1 (centres unmarked) | -31.5 |
| Cl.c1ccc2c(c1)N1CCCN=C1N2CCN1CCCCC1 | -62.8 |
| CCCCn1c(SCC(=O)NCc2ccco2)nc2cc(S(N)(=O)=O)ccc21 | -7.32 |
| C=CCOC(=O)c1ccc(-n2cncn2)nc1 | -4.47 |
| Cl.OC(COCc1ccc2c(c1)OCO2)CN1CCC(Cc2ccccc2)CC1 (centres unmarked) | -87.6 |
| CN(CCCCOc1ccc(F)cc1)Cc1ccccc1.O=C(O)C(=O)O | -54.7 |

| Structure (SMILES) | hERG current change (%, negative = inhibition) at 10uM [%] |
| --- | --- |
| CCN(CC(=O)NCC(=O)Nc1cccc(C)c1C)Cc1ccccc1 | 5.6 |
| CC1(OC(=O)C2CCCC2)C(=O)C=C2C=C(c3ccsc3)N(Cc3ccccc3)C=C2C1=O (centres unmarked) | -52.5 |
| COc1ccc(CCNC(=O)C2CCN(Cc3nc(-c4ccccc4F)oc3C)CC2)cc1OC | -45.4 |
| CCN(CC)S(=O)(=O)c1ccc(N2CCCC2)c(NC(=O)Cc2cc(OC)c(OC)c(OC)c2)c1 | -8.43 |
| CN1CCN(C(=O)/C(=C/c2ccccc2F)NC(=O)c2ccccc2)CC1 | -29.2 |
| COc1ccc(C(=O)N/C(=C\c2ccc3c(c2)OCO3)C(=O)Nc2ccc(C(=O)O)cc2)cc1 | 17.8 |
| COc1ccc(CCC(=O)N2CCN(c3ccccc3)CC2)cc1OC | 14 |
| CN(C)CCn1c(=O)n(Cc2ccccc2)c(=O)c2c3c(sc21)CCCCC3 | -3.31 |
| COc1ccccc1C(CNC(=O)c1ccc(-c2ccccc2Cl)o1)N1CCCC1 (centres unmarked) | -72.2 |
| COc1ccc(NC(=O)N2CCC(c3nc4ccccc4[nH]3)CC2)cc1 | 9.26 |
| Cc1ccccc1Cn1c(=N)n(CC(O)c2ccco2)c2ccccc21.Cl (centres unmarked) | -59.8 |
| Cc1ccc(-c2nnc(N3CCN(c4ccccn4)CC3)c3ccccc23)cc1 | -46.3 |
| Cc1ccccc1OCCn1c(CCNC(=O)C(C)C)nc2ccccc21 | -6.24 |
| O=C1/C(=C/c2ccncc2)N2CCC1CC2 | 2.32 |
| Cl.OC(c1cccc(Cl)c1)(c1cccc(Cl)c1)C1CN2CCC1CC2 (centres unmarked) | -81.8 |
| CN(CCOc1ccccc1)C(=O)c1ccc(OC2CCN(C(=O)C3CC3)CC2)cc1 | -25.7 |
| Cn1cc(C(=O)OCC(=O)NC2CCCC2)c2ccccc21 | 7.9 |
| CC(NC(=O)Cc1ccccc1)c1nc2ccccc2[nH]1 (centres unmarked) | 5.94 |
| O=C(N/N=C\c1ccc2c(c1)OCO2)c1ccc(Cn2cc(Br)c([N+](=O)[O-])n2)o1 | -8.65 |
| COc1cc(Cl)c(C)cc1NC(=O)CCCn1c(=O)oc2ccccc21 | -58.7 |
| O=C(/C=C/c1ccc(Cl)cc1)N1CCN(c2ccc([N+](=O)[O-])c(N3CCOCC3)c2)CC1 | -72.4 |
| CCc1ccc(-c2cc3c(=O)n(CC(=O)NCCCN4CCN(C)CC4)ncn3n2)cc1 | -4.24 |
| Br.N=c1n(CC(=O)c2ccc([N+](=O)[O-])cc2)c2ccccc2n1Cc1ccc(Cl)cc1 | -14.3 |

| Structure (SMILES) | hERG current change (%, negative = inhibition) at 10uM [%] |
| --- | --- |
| COC(=O)c1ccccc1NC(=O)N1CCCC1 | -11.9 |
| CC(C)C[C@H]1CN=C(Nc2ccccc2)N1CC1CCCCCC1 | -60.6 |
| Cc1onc(-c2ccccc2Cl)c1C(=O)Nc1cccc(-c2nc3ncccn3c2C)c1 | -63 |
| CNC(=O)C1CCN(S(=O)(=O)c2c(C)noc2/C=C/c2ccccc2F)CC1 | 11.4 |
| O=C1Nc2cc(C(=O)NCCCN3CCOCC3)ccc2S/C1=C/c1ccccc1F | -29.8 |
| O=C(CCN1c2ccccc2Sc2ccccc21)OCc1nnc(-c2ccccc2)o1 | 5.92 |
| Cc1cccc(/C=C2/Sc3ccc(C(=O)NCCN4CCCC4)cc3NC2=O)c1 | -54.7 |
| O=C(c1ccc(F)cc1)C1CCN(C(=O)c2ccccc2)CC1 | -9.13 |
| O=C(NNC(=O)c1cccc(S(=O)(=O)N2CCN(c3ccccc3)CC2)c1)c1ccc(Cl)cc1 | -59.5 |
| O=C(O)C(=O)O.O=[N+]([O-])c1ccc(S(=O)(=O)N2CCN(C3CCN(Cc4ccccc4)CC3)CC2)cc1 | -78.2 |
| Cc1nc2ccc(NC(=O)c3cc(Cl)ccn3)cc2s1 | 17.4 |
| Cc1ccc(C(=O)Nc2cc(S(=O)(=O)N3CCOCC3)ccc2N2CCCC2)cc1 | -8.42 |
| CC(=O)N1CCC(=NNc2ccc(S(=O)(=O)N3CCOCC3)cc2[N+](=O)[O-])CC1 | -18.2 |
| CC(C)Cn1cnc2c(c(-c3ccccc3)c(-c3ccccc3)n2Cc2ccco2)c1=N | -73.3 |
| Cc1cc(/C=C(\C#N)C(=O)O)c(C)n1CCC(C)C | 10.5 |
| C=C1CCN([C@@H](CC(C)C)C(=O)O)S(=O)(=O)c2ccccc21 | 22.6 |
| COC(=O)C1CCN(Cc2ccc(OCCCN3CCN(c4ccc([N+](=O)[O-])cc4)CC3)cc2)CC1 | -73.7 |
| COc1ccc(CNC(=O)[C@H](C)N2C(=O)N3CCc4c([nH]c5ccc(OC)cc45)[C@@]3(C)C2=O)cc1 | 9.36 |
| COc1ccc(-n2nc(C(=O)NCC(=O)N3CCN(c4ccccn4)CC3)c3ccccc3c2=O)cc1 | -34.3 |
| CCN(CC)CCn1c(-c2ccc(C)cc2)nc(=S)c2c1CC(C)(C)OC2 | -0.55 |
